Measurements: PubChem BioAssay (NCI)
The panel holds about 83,000 compounds, 20% with a hit somewhere; the sample as a whole holds those more often.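 48-hour exposure, single concentration, 96-well plates; percent growth endpoint where 0 means no net growth. Active: below 10.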 Active and inactive are the calls of the source.

test system: TK-10 renal; test: NCI-60 one-dose screen, 48 h (100 = growth as untreated, 0 = no growth, -100 = all killed); conditions: 10 µM unless noted
Procedure: Growth inhibition of the TK-10 human tumor cell line is measured as a screen for anti-cancer activity. Cells are grown in 96 well plates and exposed to the test compound for 48 hours. Compounds are tested at a single concentration, which is 10^-5 M for most compounds. The reported endpoint is percent growth (GI% or GIPRCNT), where numbers from 0 - 100% represent growth inhibition, and numbers from -100% - 0 represent cell death. For example, a value of 40 represents 60% growth inhibition. A value of 0 means no net growth occurred over the course of the experiment. A value of -40 indicates 40% of cells at the beginning of the experiment died by the end of the experiment. A value of -100 means all cells are dead at the end of the experiment.
NCI-60 Human Tumor Cell Lines Screen was performed using the standard one-dose NCI protocol, which is described in more detail at https://dtp.cancer.gov/discovery_development/nci-60/default.htm.
Compounds with GIPRCNT values below 10 were considered active. Activity score was based on GIPRCNT using the following formula: […]
Score is 0 for GIPRCNT values of 100 or above, 50 for GIPRCNT values of 0, and 100 for GIPRCNT values of -100.

| SMILES | growth |
| --- | --- |
| O=c1[nH]c2cc(Cl)ccc2n1C1CCN(CCCC(c2ccc(F)cc2)c2ccc(F)cc2)CC1 | 13.1% (inactive) |
| CCCCn1cc(C(=O)/C(C#N)=C/c2cc3ccccc3nc2Cl)c2cc(OC)ccc21 | 101% (inactive) |
| Cc1nnc([S-])s1.[Au+].c1ccc([PH+](c2ccccc2)c2ccccc2)cc1 | -61.5% (active) |
| CC(=O)OC1CCC2(C)C(=CCC3C4CC(CN5CC5)C(=O)C4(C)CCC32)C1 (stereo not given) | -12.1% (active) |
| CN(Cc1cccnc1)N=O | 91.6% (inactive) |
| CNC(C)Cc1ccccc1 (stereo not given) (tested in a mixture with another compound) | 92.8% (inactive) |
| CC[C@]12C=CCN3CC[C@@]4(c5ccc(OC)cc5N(C)[C@H]4[C@@](O)(C(=O)OC)[C@@H]1OC(=O)CCCN1CCN(CCCC(=O)O[C@@H]4[C@]5(CC)C=CCN6CC[C@@]7(c8ccc(OC)cc8N(C)[C@H]7[C@@]4(O)C(=O)OC)[C@@H]65)CC1)[C@@H]32 | -87.9% (active) |
| C[C@]12CCC(=O)CC1CC[C@@H]1C2CC[C@@]2(C)C1CC[C@@H]2OC(=O)CC[Se][Se]CCC(=O)O[C@H]1CCC2[C@@H]3CCC4CC(=O)CC[C@]4(C)C3CC[C@@]21C (stereo not given in full) | 77.4% (inactive) |
| Oc1ccc(O)c2c1C1(Cl)C(Cl)=C(Cl)C2(Cl)C1(Cl)Cl | 75.4% (inactive) |
| O=C(CCCN1CCC2(CC1)C(=O)NCN2c1ccc(F)cc1)c1ccc(F)cc1 | 102% (inactive) |
| Cc1cc(N(CCCl)CCCl)ccc1C=Nc1ccc2ccccc2c1 | 73% (inactive) |
| O=[N+]([O-])c1cc([N+](=O)[O-])c(Cl)c(Cl)c1Cl | -99.5% (active) |
| OC1(c2ccc(Cl)cc2Cl)c2ccccc2C2=NCCN21 (stereo not given) | 76.6% (inactive) |
| CC1(C)N=C(N)N=C(N)N1c1ccc(CNC(=O)Nc2ccc(S(=O)(=O)F)c(Cl)c2)c(Cl)c1 | 22.6% (inactive) |
| CCOC(=O)C1(c2ccccc2)CCN(CC(=O)c2ccc(NC(C)=O)cc2)CC1 | 96.4% (inactive) |
| c1ccc(-c2ccc3ccccc3[o+]2)cc1 | 139% (inactive) |
| CC1(C)N=C(N)N=C(N)N1c1ccc(CCCCc2ccc(Cl)cc2S(=O)(=O)F)c(Cl)c1 | 30.3% (inactive) |
| COc1cc(C2=NN(c3ccccc3)C(c3sc(N(CCCl)CCCl)nc3Cl)C2)cc(OC)c1OC (stereo not given) | 102% (inactive) |
| O=C(NCCNC(=O)c1ccc([As](O)O)cc1)c1ccc([As](O)O)cc1 | 111% (inactive) |
| Cc1cccc(N=C2c3cc([N+](=O)[O-])ccc3-c3c2cc([N+](=O)[O-])cc3[N+](=O)[O-])c1 | 56.1% (inactive) |

| SMILES | growth |
| --- | --- |
| CC1COC(=O)C1 (stereo not given) | 100% (inactive) |
| CC(C)OC(=S)[S-].[Au+].c1ccc([PH+](c2ccccc2)c2ccccc2)cc1 | -3.22% (active) |
| O=C(CI)Nc1ccc(Br)cc1 | -81.4% (active) |
| CC1(C)N=C(N)N=C(N)N1c1ccc(OCCCCNC(=O)c2ccc(S(=O)(=O)F)cc2)c(Cl)c1 | 57.9% (inactive) |
| CCN1CC2(CN(CC)C1=S)C(=O)NC(=O)NC2=O | 98.5% (inactive) |
| c1ccc2nc(OCCN3CC3)ccc2c1 | 108% (inactive) |
| c1ccc([As]=[As]c2ccccc2)cc1 (stereo not given) | -86% (active) |
| O=C(Nc1ccc(S(=O)(=O)F)cc1)Oc1ccccc1 | 96.5% (inactive) |
| CC(=O)O[C@H]1CC[C@H]2[C@@H]3CC[C@H]4CC=C(C)C[C@]4(C)[C@H]3CC[C@]12C | 108% (inactive) |
| Fc1ccc(C2=NN(c3ccccc3)C(c3sc(N(CCCl)CCCl)nc3Cl)C2)cc1 (stereo not given) | 117% (inactive) |
| CCOc1ccc(C(O)CN(C)Cc2ccccc2)cc1Cl (stereo not given) | 102% (inactive) |
| O=C1c2ccccc2C(=O)N1[N+](=O)[O-] | 93.2% (inactive) |
| COc1ccc(/C=C\c2cc(OC)c(OC)c(OC)c2)cc1N/C=C\C(=O)c1c[nH]c2ccccc12 | 60.1% (inactive) |
| CC(C)Nc1ccc(Nc2ccccc2)cc1 | 45.2% (inactive) |
| O=[N+]([O-])c1ccc(/C=C/C=C/c2ccc(S(=O)(=O)F)cc2)c(Cl)c1 | 108% (inactive) |
| Nc1nc(N)c(-c2ccc(Cl)c(Cl)c2)c(/C=C/c2ccc(S(=O)(=O)F)cc2)n1 | 86.8% (inactive) |
| O=[N+]([O-])c1ccc2cnn(CSP(=S)(c3ccccc3)c3ccccc3)c2c1 | 127% (inactive) |
| O=C(CF)N(O)c1ccc(/C=C/c2ccccc2)cc1 | 67.4% (inactive) |
| NC(=O)NC(=O)CI | 88.6% (inactive) |
| CC[C@@]1(C2O[C@@H](C3O[C@@](O)(CC)[C@H](C)C[C@@H]3C)C[C@@H]2C)CC[C@H]([C@]2(C)CCC3(C[C@H](O)[C@@H](C)[C@@H]([C@H](C)[C@@H](OC)[C@H](C)C(=O)O)O3)O2)O1 (stereo not given in full) | 49.1% (inactive) |
